# Laboratory results: the supplement of paper PMC4723716
# Tested on: Plasmodium falciparum NF54 gametocytes
# Experiment: viability index relative to DMSO control (fraction); higher = less gametocyte killing
# Conditions: 12.5 µM, incubation time: 72 h
# Method in brief: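 P. falciparum NF54 gametocytes at stages I–V were treated with compound at 12.5 µM for 72 hr at 37°C under low oxygen in serum-containing medium (0.50% gametocytemia, 1.25% hematocrit), then stained with MitoTracker Red CMXRos and imaged in serum-free medium containing 500 nM dye. The viability index is the gametocyte particle count divided by the plate mean of solvent-only wells.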
# [1] = gametocyte stage: Stage I viability index
# [2] = gametocyte stage: Stage II viability index
# [3] = gametocyte stage: Stage III viability index
# [4] = gametocyte stage: Stage IV viability index
# [5] = gametocyte stage: Stage V viability index
SMILES,viability index [1],viability index [2],viability index [3],viability index [4],viability index [5]
O=c1nc(C=Cc2ccc(Cl)cc2)oc2ccccc12,0.874,1.01,1,0.866,0.989
CCOC(=O)C1=C(C)N=c2sc(=Cc3ccccc3O)c(=O)n2C1c1ccc(OC)c2ccccc12 (stereo not given),0.0358,0.06,0.197,0.468,0.481
O=C(NCc1ccco1)C1CCN(S(=O)(=O)c2ccc(Br)cc2)CC1,0.938,0.983,0.99,0.824,0.945
Cc1cccc(-n2ncc3c(=O)[nH]c(-n4nc(C)cc4NC(=O)c4cc5ccccc5o4)nc32)c1,0.466,0.473,0.792,0.9,0.791
CCCCCCc1cc2cc(-c3nc4ccccc4[nH]3)c(=Nc3ccccc3C)oc2cc1O,0.0472,0.138,0.501,0.601,0.506
FC(F)(F)c1cccc(Nc2nc3ccccc3nc2Nc2cccc(C(F)(F)F)c2)c1,0.0175,0.0233,0.0149,0.00633,0.0649
Cc1ccc(-c2cc3nc4c(c(O)n3n2)CCCC4)cc1,0.537,0.804,0.894,0.766,0.857
O=C(Nc1cccc(C2=NCCN2)c1)Nc1cccc(C2=NCCN2)c1,0.565,0.718,0.773,0.908,0.818
CCC(C)NCC(O)(c1ccc(Cl)cc1)c1ccc(Cl)cc1 (stereo not given),0.0354,0.0657,0.378,0.584,0.615
COC(=O)c1ccc(C2C3=C(O)CC(c4ccc(F)cc4)CC3=Nc3ccccc3N2C(=O)c2ccccc2)cc1 (stereo not given),0.00524,0.005,0.0149,0,0
CCOc1ccc(CN2CCN(CC(O)COc3ccc(OCC(O)CN4CCN(Cc5ccc(OCC)cc5)CC4)cc3)CC2)cc1 (stereo not given),0.076,0.114,0.133,0.104,0.0519
Cc1ccc2nc(C)cc(Nc3cccc(C(F)(F)F)c3)c2c1,0.325,0.504,0.803,0.829,0.857
CCN(CC)c1cc(C)c2cc(NC(=O)c3cccc(OC)c3)ccc2n1,0.154,0.563,0.864,0.967,1.01
CCOc1cc2c(cc1OCC)C(c1cc(C)c(O)c(C)c1)NCC2 (stereo not given),0.0111,0.123,0.642,0.851,0.78
COc1ccc(C(=O)C2CC2c2ccc(Cl)cc2)cc1 (stereo not given),1.01,0.968,1.03,0.93,0.558
CCCCCCC(O)(c1ccc(F)cc1)C(CN1CCOCC1)c1ccccc1 (stereo not given),0.871,0.694,0.879,0.93,0.831
O=C1c2ccccc2C2=Nc3ccccc3SC(c3cccc(F)c3)C12 (stereo not given),0.857,0.869,0.868,0.75,0.844
COc1cccc(C(=O)NC(c2ccc(C)cc2)c2cc(Cl)c3cccnc3c2O)c1 (stereo not given),0.116,0.0583,0.0814,0.247,0.039
COc1ccc(C2c3ccc4ccccc4c3Oc3ncn(CCCN(C)C)c(=N)c32)cc1 (stereo not given),0.0367,0.0483,0.0339,0.0316,0
O=[N+]([O-])c1ccc(C=NNc2nc3ccccc3[nH]2)cc1,0.0818,0.586,0.911,0.869,0.802
O=C(NCc1ccco1)C1CCN(S(=O)(=O)c2ccc(Cl)cc2)CC1,0.568,0.802,1.03,0.942,1.23
O=c1nc(C=Cc2ccc(Br)cc2)oc2ccccc12,0.838,0.88,0.843,0.978,0.935
CC(C)OCc1cc(CN2CCN(c3cccc(Cl)c3)CC2)c(O)c2ncccc12,0.00331,0.0328,0.0297,0.0243,0.011
Cc1ccccc1OCCSc1nc2ccc(NC(=O)c3ccccc3)cc2s1,0.83,0.863,0.944,0.835,0.922
CCOc1ccc(-c2nc(NC(=O)c3cccc(S(C)(=O)=O)c3)sc2C)cc1,0.956,0.686,1.1,0.857,0.857
CCN(CC)CCCNc1ccnc2cc3ccccc3cc12,0.0594,0.485,0.972,0.946,1.1
Cc1ccc(Cl)cc1N1CCN(CCCNC(=O)C2CCN(c3nc4ccccc4[nH]3)CC2)CC1,0.158,0.517,0.628,0.426,0.407
O=C(Nc1ccc(CN2CCOCC2)cc1)c1ccc(-c2cc(Cl)ccc2Cl)o1,0.302,0.64,1.15,1.04,1.04
CCCCOC(=O)c1ccc(Nc2cc(C)nc3ccc(OC)cc23)cc1,0.0647,0.156,0.545,0.411,0.325
